ALR inh – human ALR oxidase inhibition via reduced H2O2 | P55789 | purified ALR, DTT oxidation, H2O2 HRP-luminol luminescence | inhibition, % (test concentration not listed) | actives 3.8% (n = 290,000);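 active = mean replicate inhibition above about 79%, with every replicate also reaching it, limit read from the data; inconclusive = only one of the two criteria met; inactive = mean below limit and not every replicate reaching it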
Target sequence (P55789 whole entry, looked up): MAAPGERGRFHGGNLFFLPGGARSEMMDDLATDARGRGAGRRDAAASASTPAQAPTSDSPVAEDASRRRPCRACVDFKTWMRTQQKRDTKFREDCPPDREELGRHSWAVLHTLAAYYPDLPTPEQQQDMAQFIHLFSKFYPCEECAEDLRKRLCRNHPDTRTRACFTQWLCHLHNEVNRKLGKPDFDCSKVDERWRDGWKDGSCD
HDAC3 inh – human HDAC3 inhibition; inhibition, % at 8.3 µM; O15379; AID 2718; recombinant HDAC3, fluorogenic peptide/trypsin coupled, fluorescence; actives 0.15% (n = 320,000); in the data active = inhibition above about 26%, passing the limit was not always enough; inconclusive = no clear call, values can overlap the other calls
GRK2 inh – blocks RNA aptamer binding to human GRK2; inhibition of aptamer binding, % at 10 µM; bead flow cytometry, FAM-aptamer displacement from GRK2; actives 0.59% (n = 330,000);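 active = inhibition of aptamer binding above 40%, roughly 3 SD of noise, on plates passing a quality check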;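 note: median bead fluorescence of bound FAM aptamer so fluorescent compounds give negative values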
Efflux pump mplx – antifungal efflux pump inhibition, Nile Red retention | actives 0.44% (n = 330,000) | inhibition, % at 10 µM | S. cerevisiae Candida pump triplex | AID 485275;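 active = plate passing quality check with inhibition over a set limit, or well fluorescence over plate mean plus 4 SD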;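 note: Nile Red retained in pooled yeast measured as flow cytometry median fluorescence; 0% = buffer negative control and 100% = Enniatin B positive control; higher means more Nile Red kept so more efflux inhibition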
Rce1 inhib – blocks yeast Ras-converting enzyme. yeast membranes, quenched prenylated peptide cleavage fluorescence. calls only. actives 0.27% (n = 290,000);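 active = fall in fluorescence gain of 50% or more versus controls, with final raw signal at or below 3038400; inconclusive = same 50% fall but final raw signal above 3038400; inactive = fall in fluorescence gain under 50%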;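 note: plate controls were neutral control wells for no effect and wells lacking membranes for full effect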
Rtt109 Vps75 – inhibitors of Candida albicans Rtt109/Vps75 histone acetyltransferase. Q5AAJ8. inhibition, % at 34.9 µM. actives 0.16% (n = 330,000). purified Rtt109/Vps75, ThioGlo CoA-SH fluorescence, 4 h;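 active = inhibition of at least 50% in every replicate; inconclusive = best replicate reaches 50% inhibition but some replicates fall short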
* = called active by the depositor. Shown are actives, neighbours in structure and some others; about 4.5% of the full set was active somewhere.

What do the screens show for `Cc1ccc(S(=O)(=O)CCC(=O)Nc2ccccc2N2CCCC2)cc1`?
ALR inh: 99*; HDAC3 inh: 13; GRK2 inh: 0; Efflux pump mplx: 0; Rtt109 Vps75: 7

Results for Cc1ccc(O)c(-c2cc(C(F)(F)C(F)F)[nH]n2)c1 ?
ALR inh: 98*; HDAC3 inh: 12; GRK2 inh: 0; Efflux pump mplx: 0; Rce1 inhib: inactive; Rtt109 Vps75: 24

Results for CCOC(=O)c1ccc(NC(=O)C2CCCN(S(=O)(=O)c3cnc[nH]3)C2)cc1 (stereo not drawn) ?
ALR inh: 95*; HDAC3 inh: -1; GRK2 inh: 1; Efflux pump mplx: 0; Rce1 inhib: inactive; Rtt109 Vps75: -1

How did CCCCNc1cc(NC(C)=O)cc2cc(OC)c(OC)cc12 do in these assays?
ALR inh: 99*; HDAC3 inh: -2; GRK2 inh: 1; Efflux pump mplx: 0; Rtt109 Vps75: -5

How did Cc1ncc(CO)c2cc(C(=O)Nc3ccccc3Cl)c(=Nc3cccc(C(N)=O)c3)oc12 do in these assays?
ALR inh: -12; HDAC3 inh: -1; GRK2 inh: 0; Efflux pump mplx: 0; Rce1 inhib: inactive; Rtt109 Vps75: -9

How did CCOc1ccc(N(CC(=O)N2CCCCCC2)S(=O)(=O)c2ccc(F)cc2)cc1 do in these assays?
ALR inh: -3; HDAC3 inh: 5; GRK2 inh: 1; Efflux pump mplx: 0; Rce1 inhib: inactive; Rtt109 Vps75: 5

How did Cc1nnc(SCc2ccc(Cl)c(Cl)c2)s1 do in these assays?
ALR inh: -7; HDAC3 inh: -2; GRK2 inh: 0; Efflux pump mplx: 0; Rce1 inhib: inactive; Rtt109 Vps75: -5

How did CCOC(=O)C1CCN(C(=O)c2ccc(N3CCCC3=O)cc2)CC1 do in these assays?
HDAC3 inh: 6; GRK2 inh: 2; Efflux pump mplx: 0; Rtt109 Vps75: -1

What do the screens show for `CC(=O)Nc1nnc(CCN2CCCCC2)s1`?
ALR inh: -28; HDAC3 inh: 6; GRK2 inh: 0; Efflux pump mplx: 0; Rce1 inhib: inactive

How did COc1ccc(C(=O)CSc2[nH]c(=O)cc(C(F)(F)F)c2C#N)cc1 do in these assays?
ALR inh: 98*; HDAC3 inh: 2; GRK2 inh: 1; Efflux pump mplx: 0; Rce1 inhib: inactive; Rtt109 Vps75: 5

How did Cc1nn(-c2ccccc2)c2nc(-c3ccco3)cc(C(=O)O)c12 do in these assays?
ALR inh: 97*; HDAC3 inh: 7; GRK2 inh: 7; Efflux pump mplx: 0; Rce1 inhib: inactive; Rtt109 Vps75: 5

How did CN(Cc1ccccc1)C(=O)c1[nH]cnc1C(=O)Nc1ccc(Cl)cc1 do in these assays?
ALR inh: 1; HDAC3 inh: 15; GRK2 inh: 1; Efflux pump mplx: 0; Rtt109 Vps75: 12

What do the screens show for `C=CCN1C(=O)/C(=C\C=C2\N(C)c3ccccc3C2(C)C)SC1=S`?
ALR inh: 0; HDAC3 inh: -5; GRK2 inh: 1; Efflux pump mplx: 0; Rce1 inhib: inactive; Rtt109 Vps75: -4

Results for O=C(Nc1ccccc1)n1cc(-c2ccccn2)c(N2CCOCC2)n1 ?
ALR inh: -2; HDAC3 inh: -2; GRK2 inh: 1; Efflux pump mplx: 0; Rce1 inhib: inactive

Results for O=C(CC(c1ccccc1)c1ccccc1)Nc1ccc(O)cc1 ?
ALR inh: 99*; HDAC3 inh: 0; GRK2 inh: 2; Efflux pump mplx: 0; Rce1 inhib: inactive; Rtt109 Vps75: 0

What do the screens show for `CCOc1ccc(S(=O)(=O)N(CC(=O)NN=C2CCN(C)CC2)c2ccc(C)cc2)cc1`?
ALR inh: 11; HDAC3 inh: -8; GRK2 inh: 0; Efflux pump mplx: 0; Rce1 inhib: inactive; Rtt109 Vps75: -3

What do the screens show for `COc1ccc(NC(=O)c2cn3c(nc4ccccc43)c(C#N)c2C)cc1`?
ALR inh: 4; HDAC3 inh: -8; GRK2 inh: 0; Efflux pump mplx: 0; Rce1 inhib: active; Rtt109 Vps75: -1

How did COc1ccc2nc3ccccc3nc2c1N do in these assays?
ALR inh: 99*; HDAC3 inh: 0; GRK2 inh: 2; Efflux pump mplx: 0; Rce1 inhib: inactive; Rtt109 Vps75: 3
